This is an account of results in PubChem BioAssay AID1851 (National Center for Advancing Translational Sciences (NCATS), 2009).

SMILES strings stand for the structures. Out of some 16,000 compounds screened, about 5,100 (32%) were called active. Inconclusive results (about 25%) are left out. The call rests on the fitted dose curve; in most records, active means well fitted curve in the direction sought with a large enough effect; inconclusive means small, poorly fitted or top-dose-only effect, or effect the other way; inactive means no such curve, though single readings can be large or run the other way. The list shows a part of the results.
On the % scale 0 is the no-effect control and ±100 the full control effect.

For the assay, the target named is Cytochrome P450 3A4 (Homo sapiens) (UniProt P08684). As to the kind of experiment: Cytochrome panel assay with activity outcomes. The following applies: recombinant CYP, pro-luciferin dealkylation, luminescence, p450-cyp3a4; series mostly up to 57.1 µM.
Cytochrome P450 3A4 (Homo sapiens), sequence (P08684 whole entry, looked up): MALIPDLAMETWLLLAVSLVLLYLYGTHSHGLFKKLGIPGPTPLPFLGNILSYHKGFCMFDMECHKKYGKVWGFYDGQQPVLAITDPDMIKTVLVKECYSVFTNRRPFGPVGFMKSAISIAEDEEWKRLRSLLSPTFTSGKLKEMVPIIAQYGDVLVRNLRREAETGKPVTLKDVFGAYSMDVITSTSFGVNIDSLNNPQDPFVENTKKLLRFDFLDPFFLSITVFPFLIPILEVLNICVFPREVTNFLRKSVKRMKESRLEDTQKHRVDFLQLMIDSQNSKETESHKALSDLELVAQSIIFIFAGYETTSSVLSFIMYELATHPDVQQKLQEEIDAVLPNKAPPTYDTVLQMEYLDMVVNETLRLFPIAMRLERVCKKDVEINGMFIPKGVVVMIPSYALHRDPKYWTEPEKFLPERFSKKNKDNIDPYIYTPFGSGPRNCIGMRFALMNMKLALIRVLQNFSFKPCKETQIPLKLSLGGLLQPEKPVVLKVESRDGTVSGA
As a reminder, the AC50 is the concentration at which the activity in the assay is half-maximal. Regarding `CSc1nc(N)c2ncn([C@H]3O[C@H](COP(=O)(O)OP(=O)(O)O)[C@@H](O)[C@@H]3O)c2n1`, the AC50 entry is “inactive”.
With `O=C(/C=C/c1ccc(Cl)cc1)Nc1ccc(N2CCCCC2)cc1`, the AC50 entry was “inactive”.
`COc1ccc(NS(=O)(=O)c2cc(-c3nnnn3C)ccc2OC)cc1`: the activity, negative = inhibition was -15.9% [at 11.4 µM] (inactive).
For `Cc1ccccc1-c1nc(NC2CC2)c2ccccc2n1`, the AC50 was 3.98 µM (active).
Take `Cc1ccc(NC(=O)Nc2ncccc2C)cc1`: the activity, negative = inhibition is -13.7% [at 2.29 µM] (inactive).
As to `COc1ccc(OC)c(CNC(=O)CCNC(=O)Cn2ccc3ccccc3c2=O)c1`, the activity, negative = inhibition was 5.01% [at 2.29 µM] (inactive).
On to `O=C(c1ccncc1)N1CCC[C@@]2(CCN(Cc3ccccc3)C2)C1`, for which the AC50 was 15.8 µM (active).
On to `CC(C)CNC(=O)c1nc(-c2ccccc2)n(-c2ccccc2)n1`, for which the AC50 result is “inactive”.
For `Cc1nn(C)c(Cl)c1S(=O)(=O)N[C@@H](c1ccccc1)[C@]1(C)C[C@H]1[C@@H](C)C(=O)Nc1ccc2ccccc2c1`, the AC50 is 1.26 µM (active).
The same measure, in the same setting: the entry for `CCN1CCC[C@H]1CNC(=O)c1cc(S(N)(=O)=O)ccc1OC` is “inactive”; for `Cc1cc(SC(C)C(=O)Nc2c(C)n(C)n(-c3ccccc3)c2=O)nc2ccccc12` (configuration not stated) it is 12.6 µM (active); for `COc1cccc(Cn2c(=O)cnc3cnc(N4CCN(C)CC4)nc32)c1` it is 15.8 µM (active).
For the molecule `CO[C@@H]1COC(=O)[C@H]2CCCN2C(=O)[C@@H](C)COC(=O)CCC[C@H]1C`, the activity, negative = inhibition is -20.2% [at 11.4 µM] (inactive).
For `CCOC(=O)c1cc2sc(C)cc2n1CC(=O)N1CCN(C(=O)c2ccco2)CC1`, the AC50 is 14.1 µM (active).
Same read-out and setting: the figure for `COc1ccc2[nH]cc(CCNc3ncncc3-c3ccccc3Cl)c2c1` is 0.398 µM (active); for `CCOC(=O)CC(=O)CSc1nc(-c2ccccc2)cc(-c2ccc(Cl)cc2)c1C#N` it is 17.8 µM (active).
The same measure, in the same setting: the entry for `CCOC(=O)C(NC(C)=O)C(OC(C)=O)c1cccc(N(CCO)CCO)c1` (configuration not stated) is “inactive”; for `CNc1nc(-c2ccccc2C(F)(F)F)nc2ccccc12` it is “inactive”.
On to `O=C(NC1CCCCC1)C(c1ccccc1)N1CCOCC1` (configuration not stated), for which the AC50 was 11.2 µM (active).
Consider `O=C(Oc1cccc(Br)c1)c1cccnc1`, for which the AC50 result is “inactive”.
Take `CCOC(=O)CSc1nc(-c2ccccc2)nc2ccccc12`: the AC50 result is “inactive”.
Same read-out and setting: the entry for `CN(C)/C(CN1CCN(C=O)CC1)=C1\N=C(c2ccccc2)OC1=O` is “inactive”; for `CCCNC(=O)N1N=C(c2ccc(N)cc2)c2cc3c(cc2[C@H]1C)OCO3` it is 1.26 µM (active); for `Cc1occc1C(=O)NNC(=O)c1ccc(F)cc1` it is “inactive”.
On to `CC(=O)Nc1c(C)nn(-c2ccc(C)c(C)c2)c1C`, for which the activity, negative = inhibition is -3.89% [at 11.4 µM] (inactive).
As to `CCN(CC)c1ccc(NC(=O)c2cccnc2)c(C)c1`, the activity, negative = inhibition was 1.22% [at 2.29 µM] (inactive).
For `CN1CCN(c2ncc3nc(-c4cccs4)c(=O)n(-c4ccccc4)c3n2)CC1`, the AC50 is 31.6 µM (active).
Regarding `CCC(=O)Nc1ncnc2ncn(C(=O)CC)c12`, the activity, negative = inhibition is -6.29% [at 11.4 µM] (inactive).
Still for that read-out and setting: then `COc1ccc(N2CCN(C(=N)/C(C(C)=O)=C(\C)O)CC2)cc1`, with -4.11% [at 2.29 µM] (inactive); and `CCN1C(=O)[C@H]2[C@H]3[C@H](O)[C@H](O)C/C(=N/O[C@@H]4O[C@@H](COC(C)=O)[C@@H](OC(C)=O)[C@@H](OC(C)=O)[C@H]4OC(C)=O)[C@@H]3CC[C@@H]2C1=O`, with -19.3% [at 11.4 µM] (inactive).
Turning to `NCCNC(=O)c1ccc(Cl)cc1`, the AC50 result is “inactive”.
On to `CN(C)c1ccc(-c2cncnc2Nc2ccccc2)cc1`, for which the AC50 was 0.631 µM (active).
Consider `Cc1cc(C)c[n+](CC(=O)c2cc3ccccc3oc2=O)c1`, for which the AC50 result was “inactive”.
On the same count and under the same terms, the figure for `N#C/C(=C\c1cn[nH]c1-c1ccccc1)C(=O)NC1CCCCCC1` is 7.08 µM (active); for `O=C(O)c1cc2cc(Cl)ccc2oc1=O` it is “inactive”; for `COc1ccc(CCNC(=O)c2ccccc2NC(=O)c2ccco2)cc1OC` it is 7.08 µM (active).
On to `O=C(O)C[C@H](NC(=O)CP(=O)(O)O)C(=O)O.[NH-][C@@H]1CCCC[C@@H]1[NH-].[Pt]`, for which the activity, negative = inhibition is -3.72% [at 11.4 µM] (inactive).
For `O=C(CP(=O)(c1ccccc1)c1ccccc1)Nn1cnnc1`, the AC50 result is “inactive”.
On the same count and under the same terms, then `COc1ncc2nc(-c3ccc(Cl)cc3)c(=O)n(C)c2n1`, with 25.1 µM (active); and `O=c1cnc2cnc(Nc3ccccc3)nc2n1CCc1ccccc1`, with “inactive”; and `COc1ccc(CNc2ncncc2-c2ccc3c(c2)OCO3)c(OC)c1`, with 0.126 µM (active).
For `COC(=O)NCC(c1cccnc1)N1CCN(c2ccccc2OC)CC1` (configuration not stated), the AC50 was 12.6 µM (active).
Turning to `CCc1cccc2c(C=C(C#N)C#N)cn(CC(=O)N3CCCC3)c12`, the AC50 entry was “inactive”.
For the molecule `O=C1[C@H]2[C@H]3[C@H](O)[C@H](O)C/C(=N/OC[C@@H](O)COCc4ccco4)[C@H]3CC[C@@H]2C(=O)N1Cc1ccc2c(c1)OCO2`, the AC50 is 3.16 µM (active).
Take `N[C@@H](Cc1nn[nH]n1)C(=O)O`: the activity, negative = inhibition was -2.7% [at 11.4 µM] (inactive).
For the molecule `C=CCn1cc(/C=N\NC(=O)c2cc3c(ccc4ccccc43)o2)c2ccccc21`, the AC50 is 10 µM (active).
As to `N[C@@H](C(=O)O)c1ccc(C(=O)O)c(C(=O)O)c1`, the AC50 entry is “inactive”.
The same measure, in the same setting: then `O=[N+]([O-])C(/C=C(\Cl)[N+](=O)[O-])=C1N(Cc2ccc(Cl)nc2)CCN1Cc1ccc(Cl)nc1`, with 14.1 µM (active).
Take `COc1cccc(-c2cncnc2NCCc2cnc[nH]2)c1`: the AC50 was 0.631 µM (active).
Same read-out and setting: the entry for `CCn1c(SCC(=O)Nc2sc3c(c2C#N)CCC(C(C)(C)C)C3)nnc1-c1ccco1` (configuration not stated) is “inactive”; for `C=CCn1c(=O)c2c(nc(Br)n2Cc2ccccc2Cl)n(C)c1=O` it is 0.794 µM (active); for `COC(=O)N[C@H](c1ccccc1)[C@@]1(C)C[C@@H]1[C@@H](C)C(=O)Nc1ccc2ccccc2c1` it is 0.2 µM (active).
Same read-out and setting: then `CC(C)(C)c1cc(C(=O)O)c(CN2CCCCC2)o1`, with “inactive”; and `CN(C)C(=O)Oc1cccc([N+](C)(C)C)c1`, with “inactive”; and `Nc1nc(-c2ccccc2)cc(-c2ccccc2O)n1`, with “inactive”.
On the same count and under the same terms, then `NC[C@@H]1O[C@H](O[C@@H]2[C@H](O[C@@H]3O[C@H](CO)[C@@H](COC[C@H]4O[C@@H](CN)[C@@H](O)[C@@H](O)[C@@H]4N)[C@@H]3O)[C@@H](O)[C@@H](N)C[C@H]2N)[C@@H](N)[C@H](O)[C@@H]1O`, with “inactive”.
Take `COC(=O)N1CCC2(CCCN(Cc3ccccc3)C2)CC1`: the AC50 entry is “inactive”.
On the same count and under the same terms, then `COc1ccccc1CNc1cc(-c2cccc(NS(C)(=O)=O)c2)ncn1`, with 5.01 µM (active); and `Cc1onc(-c2c(F)cccc2Cl)c1C(=O)N[C@H]1C(=O)N2[C@H]1SC(C)(C)[C@H]2C(=O)O`, with “inactive”.
On the same count and under the same terms, then `CCn1ccc(C(=O)Oc2ccc(Cl)cc2)n1`, with “inactive”; and `O=c1c(-c2cc(F)cc(F)c2)nc2cnc(N3CCOCC3)nc2n1C1CC1`, with “inactive”.
On the same count and under the same terms, the figure for `Cn1c(-c2ccc(F)cc2)cnc1NCc1cccc(F)c1` is 8.91 µM (active).
Regarding `Cc1cc(C)n(-c2nc(NC(C)C)nc(NC(C)C)n2)n1`, the activity, negative = inhibition was 0.214% [at 11.4 µM] (inactive).
With `c1ccc(-c2ccc(N3CCCC4(CCNCC4)C3)cc2)cc1`, the AC50 is 12.6 µM (active).
On the same count and under the same terms, the entry for `O=C(Cn1cnc([N+](=O)[O-])c1)NCc1ccc(F)cc1` is “inactive”.
The same measure, in the same setting: then `CCCc1cc2c(n1Cc1ccc(OC)cc1)C(C)C1CN(C(=O)c3ccccc3)C(C)(C(=O)OC)C21` (configuration not stated), with 3.16 µM (active).
As for `O=C(O)CCC(=O)Nc1ccc2ccccc2c1`, the activity, negative = inhibition is -3.97% [at 11.4 µM] (inactive).
On to `O=C(Oc1ccccc1)N1CCC2(CCCN(c3ncccn3)C2)CC1`, for which the AC50 result is “inactive”.
For `COc1ccccc1-c1nc(NCCNC(C)=O)c2ccccc2n1`, the AC50 result was “inactive”.
For `Cc1cccc(-n2c(=O)c3c(n4cnnc24)-c2ccccc2CC32CCCCC2)c1`, the activity, negative = inhibition is -17.5% [at 2.29 µM] (inactive).
Regarding `CCC(C)Nc1nc(OCC(F)(F)F)nc(OCC(F)(F)F)n1` (configuration not stated), the activity, negative = inhibition is 4.7% [at 11.4 µM] (inactive).
On the same count and under the same terms, then `N#C/C(=C\c1ccc(Cl)cc1)c1nc2ncccc2[nH]1`, with -7.91% [at 2.29 µM] (inactive).
As for `CN1CCc2[nH]nc(-c3n[nH]c4c3CN(C)CC4)c2C1`, the activity, negative = inhibition was -6.16% [at 11.4 µM] (inactive).
As to `CSc1ccc(S(=O)(=O)Nc2ccc3c4c(cccc24)CC3)cc1`, the AC50 is 5.01 µM (active).
Regarding `COc1ccc2c(c1)c(CC(=O)O)c(C)n2C(=O)c1ccc(Cl)cc1`, the AC50 entry is “inactive”.
Take `COc1cccc(NS(=O)(=O)c2ccc3[nH]cc(C(=O)NCCN4CCOCC4)c(=O)c3c2)c1`: the AC50 was 2.82 µM (active).
As for `Cc1cc(N)ccc1NC(=O)c1ccccc1`, the AC50 entry is “inactive”.
Consider `C[C@@H](C(=O)NCCc1c[nH]c2ccccc12)[C@H]1C[C@]1(C)[C@H](NC(=O)OCc1ccccc1)c1ccccc1`, for which the AC50 was 1.58 µM (active).
In the case of `CC(=C\C(=O)O)/C(=C/c1ccccc1)C(=O)O`, the AC50 entry was “inactive”.
Same read-out and setting: the figure for `COC(=O)c1c(C)[nH]c(C)c1C(=O)c1ccccc1Cc1ccccc1` is 1 µM (active).
Consider `Cc1nc2cnc(N(C)C)nc2n(-c2ccccc2)c1=O`, for which the AC50 entry was “inactive”.
The same measure, in the same setting: the figure for `CCN=C(Nc1cccc(F)c1)SC1CC(=O)N(c2ccc(OC)cc2)C1=O` (configuration not stated) is 6.31 µM (active).
As to `Cc1noc(C)c1-c1ccc2ncnc(N(C)Cc3ccco3)c2c1`, the AC50 is 25.1 µM (active).
In the case of `COc1cccc2c1OC1(C)CC2/C(=C(\C)O)C(=O)N1` (configuration not stated), the AC50 entry is “inactive”.
Consider `O/N=C/c1ccccc1OCc1ccc(Cl)cc1`, for which the AC50 was 12.6 µM (active).
Still for that read-out and setting: the figure for `C=C1C(=O)C=C2CN(C(=O)c3ccccc3)[C@@](Cc3ccc(F)cc3)(C(=O)OC)[C@@H]12` is 7.94 µM (active); for `COc1cc([C@@H](O)CO)ccc1OS(=O)(=O)O` it is “inactive”; for `CN(C)S(=O)(=O)c1cc([N+](=O)[O-])ccc1N1CCCCCC1` it is 12.6 µM (active).
Turning to `CC(=O)/C(=N\N=C(N)N)c1ccccc1`, the activity, negative = inhibition is -6.08% [at 11.4 µM] (inactive).
For the molecule `Cn1c(CC(=O)Nc2ccc(Cl)c(Cl)c2)nnc1SCC(=O)N1CCN(c2ccccc2)CC1`, the AC50 is 1.58 µM (active).
The same measure, in the same setting: then `CCN1CC=C2C(C#N)=C(N)C(C#N)(C#N)[C@H](c3ccoc3)[C@H]2C1`, with 11.2 µM (active); and `COC(=O)c1ccccc1NC(=O)C1CCN(C(=O)c2ccc(OC)cc2)CC1`, with 6.31 µM (active).
